Outcome and Potency data for 18 compounds are collected here from PubChem BioAssay (Tox21).

The nature of assay [1]: qHTS assay to identify small molecule antagonists of the vitamin D receptor (VDR) signaling pathway - cell viability counter screen (AID 743225). Further: nearly all actives have a fitted effect of over 50% in size. In short, it runs like this: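 Parallel cytotoxicity test: VDR-UAS-bla HEK 293T, 3 nM (final) 1-alpha,25-dihydroxyvitamin D3 with test compound, 16 h, 37C. Endpoint is CellTiter-Glo luminescence in the same wells.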
For orientation: Quantitative high-throughput screening tests each substance at several concentrations.

The nature of assay [2]: qHTS assay to identify small molecule agonists of the NFkB signaling pathway (AID 1159509; active means well fitted curve in the direction sought with a large enough effect in the signal ratio in the repeat runs, not every such curve was filed as active; the % refers to the signal ratio; further: series mostly up to about 61 µM). In short, it runs like this: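 NFkB-bla ME-180 cells with a beta-lactamase reporter under an NF-kB response element were plated overnight, treated with compounds in DMSO for 5 hr at 37 C, then loaded with FRET substrate for 1.5 hr at room temperature.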
A short description of assay [3]: qHTS assay to identify small molecule agonists of the NFkB signaling pathway - cell viability counter screen (AID 1159515; calls by dose curve; further: series mostly up to about 61 µM; nearly all actives have a fitted effect of over 55% in size). In short, it runs like this:
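NFkB-bla ME-180 cells, 2,000/well, were plated overnight at 37 C, 5% CO2, then exposed to compounds in DMSO for 5 hr. After the bla FRET read, CellTiter-Glo was added to the same wells; luminescence was read after 30 min at room temperature.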

Assay [4] in a line: qHTS assay to identify small molecule agonists of the endoplasmic reticulum stress response signaling pathway (AID 1159516; active means well fitted activation curve with a large enough effect in the signal ratio in the repeat runs, not every such curve was filed as active; the % refers to the signal ratio). The method in brief: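 CellSensor ESRE-bla HeLa cells, carrying a beta-lactamase reporter driven by the ER stress response element, were plated overnight and exposed to compounds for 5 hr at 37 C. Reporter activity was read as FRET substrate fluorescence after 2 hr at room temperature.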

The nature of assay [5]: qHTS assay to identify small molecule agonists of the endoplasmic reticulum stress response signaling pathway - cell viability counter screen (AID 1159517; calls by dose curve; further: series mostly up to about 61 µM; nearly all actives have a fitted effect of over 50% in size). In short, it runs like this:
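Counter-screen wells were identical to the reporter wells. Cells were plated at 1,500 per well and dosed for 5 hr, then read for luminescence 30 min after CellTiter-Glo addition.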

Assay [6] in a line: qHTS assay to identify small molecule antagonists of the retinoid-related orphan receptor gamma (ROR-gamma) signaling pathway - cell viability counter screen (AID 1159520). Further: nearly all actives have a fitted effect of over 50% in size. In short, it runs like this:
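Tet-on ROR gamma CHO cells were given compounds for 2 hr, then doxycycline hyclate at 1 uM final, and incubated 16 hr at 37 C. Viability was measured as ATP content by CellTiter-Glo luminescence.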

The target in assay [7] is Nuclear receptor ROR-gamma (Homo sapiens) (UniProt P51449). The experiment in a line: qHTS assay to identify small molecule antagonists of the retinoid-related orphan receptor gamma (ROR-gamma) signaling pathway (AID 1159521; further: nearly all actives have a fitted effect of over 50% in size; further: potency means the concentration at half of the fitted maximal effect). In short, it runs like this:
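Decreased RORE-driven luciferase luminescence indicates antagonism. Tet-on RORγ CHO cells received compound, then 1 uM final doxycycline 2 h later; signal read after 16 h incubation.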

The nature of assay [8]: qHTS assay to identify small molecule agonists of the AP-1 signaling pathway - cell viability counter screen (AID 1159525; calls by dose curve; further: nearly all actives have a fitted effect of over 55% in size). The method in brief: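 AP-1-bla ME-180 cells in Opti-MEM with 0.5% dialyzed FBS, compound exposure 5 h at 37 C in 15-point titration. Viability read in the same wells as ATP content by CellTiter-Glo luminescence, normalised to tetra-n-octylammonium bromide and DMSO controls.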

Assay [9] is described as follows: qHTS assay to identify small molecule agonists of the AP-1 signaling pathway (AID 1159526; calls by dose curve; further: potency means the concentration at half of the fitted maximal effect).
Assay [10] in a line: qHTS assay to identify small molecule antagonists of the retinoic acid receptor (RAR) signaling pathway (AID 1159552; further: nearly all actives have a fitted effect of over 50% in size). In short, it runs like this: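 C3RL4 RARE-luc cells, overnight plating; retinol 1 uM final added right after compound; 6 hr 37 C; luciferase read at 30 min RT.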
The nature of assay [11]: qHTS assay to identify small molecule agonists of the retinoic acid receptor (RAR) signaling pathway (AID 1159553). Further: potency means the concentration at half of the fitted maximal effect. The method in brief:
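C3RL4 cells carrying a RARE luciferase reporter were plated overnight at 37 C, then exposed to compounds in DMSO for 6 hr at 37 C and 5% CO2. Luminescence was read 30 min after luciferase reagent addition at room temperature.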

A short description of assay [12]: qHTS assay to identify small molecule antagonists of the retinoid acid receptor (RAR) signaling pathway - cell viability counter screen (AID 1159551). Further: nearly all actives have a fitted effect of over 35% in size. The method in brief: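 C3RL4 cells were seeded overnight at 37 C, then treated with compounds plus 1 uM (final) retinol for 6 h at 37 C. Viability was read as ATP by CellTiter-Glo luminescence after 30 min at room temperature.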

A short description of assay [13]: qHTS assay to identify small molecule agonists of the RXR signaling pathway - cell viability counter screen (AID 1159529). In short, it runs like this:
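In this parallel viability measure, GeneBLAzer RXR-alpha HEK 293T cells (2% charcoal-stripped FBS) were given a 5 hr preincubation, treated with compounds 16 hr at 37 C, and read by CellTiter-Glo luminescence.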

Assay [14] has as its target Retinoic acid receptor RXR-alpha (Homo sapiens) (UniProt P19793). Put plainly: qHTS assay to identify small molecule agonists of the RXR signaling pathway (AID 1159527; calls by dose curve; further: nearly all actives have a fitted effect of over 35% in size). In short, it runs like this:
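16 hr incubation of compound-treated RXR-alpha-UAS-bla HEK 293T cells (2% charcoal-stripped FBS, 37 C) preceded a 2 hr room-temperature LiveBLAzer FRET substrate step and blue/green fluorescence measurement.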

SMILES strings stand for the structures. Records with an inconclusive call do not appear. Values without a mark were called inactive. Active and inactive are the calls of the source. Unless noted, the call rests on the fitted dose curve; in most records, active means well fitted curve in the direction sought with a large enough effect in the repeat runs; inconclusive means weak or mixed curves; inactive means no such curve, though single readings can be large; an effect the other way counts as inactive or inconclusive.

Chain of Retinoic acid receptor RXR-alpha (Homo sapiens) (P19793 whole entry, looked up): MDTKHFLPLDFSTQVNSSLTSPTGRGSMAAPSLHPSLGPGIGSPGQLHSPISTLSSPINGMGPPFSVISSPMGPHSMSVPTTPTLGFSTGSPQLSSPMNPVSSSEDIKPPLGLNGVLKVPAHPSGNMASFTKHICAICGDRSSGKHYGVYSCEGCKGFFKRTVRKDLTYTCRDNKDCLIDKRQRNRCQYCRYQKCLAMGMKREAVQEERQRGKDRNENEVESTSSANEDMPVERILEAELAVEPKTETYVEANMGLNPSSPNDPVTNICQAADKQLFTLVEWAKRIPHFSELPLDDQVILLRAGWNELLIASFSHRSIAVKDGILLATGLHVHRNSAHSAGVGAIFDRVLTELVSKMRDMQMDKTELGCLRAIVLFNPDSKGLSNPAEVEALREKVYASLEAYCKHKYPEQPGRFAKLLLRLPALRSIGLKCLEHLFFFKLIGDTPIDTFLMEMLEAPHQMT

As to `CC(C)CC(C)(C)C`, the call in assay [1], in assay [2], in assay [3], in assay [4], in assay [5] and in [8] was inactive. Moreover, the outcome in [10] was inactive. Besides, the Potency result in [6], in assay [7], in [9] and in [11] was “inactive” each time.

For the compound `NCCOCCOCCN`, the compound was classed as inactive in [1], in [2], in [3], in assay [4], in [5] and in assay [8]. In assay [12], the compound was called inactive. In addition, the Potency result in [6], in assay [7] and in assay [9] was “inactive” each time.

For the compound `CCCCCCOC(=O)c1ccccc1`, the result in assay [2], in assay [3], in [4], in assay [5], in assay [8] and in assay [12] was inactive. For the same compound, the call in assay [10] was inactive. The Potency entry in [6], in assay [7], in [9] and in assay [11] was “inactive” throughout.

On to `CCCCCCCCCCCCN1CCOCC1`, for which the compound was classed as inactive in assay [1], in [2], in assay [3], in assay [4], in [5] and in assay [8]. The Potency entry in [6], in assay [7], in [9] and in assay [13] was “inactive” in each case.

For the compound `Cc1cccc(C)c1NC(=O)CN1CCCC1`, the call in assay [1], in assay [2], in assay [3], in assay [4], in assay [5] and in [8] was inactive. Further, the call in assay [14], in [12] and in [10] was inactive. In addition, the Potency entry in assay [6], in assay [7], in assay [13] and in [11] was “inactive” in each case.

Take `CCOC(C)OCC`: the outcome in assay [1], in assay [2], in assay [3], in assay [4], in [5] and in [8] was inactive. For the same compound, the Potency result in [6], in assay [7], in [9], in assay [13] and in assay [11] was “inactive” in each case.

In the case of `CCCCCCCCCCCCCCCCC(=O)O`, the call in assay [1], in assay [2], in assay [3], in assay [4], in assay [5] and in [8] was inactive. Further, the compound was classed as inactive in assay [14], in assay [12] and in [10]. In addition, the Potency result in [6], in assay [7], in [13] and in assay [11] was “inactive” in each case.

With `CCc1ccc2c(c1)C(=O)c1ccccc1C2=O`, the compound was called inactive in [1], in assay [2], in assay [3], in assay [4], in assay [5] and in [12]. Further, the compound was called inactive in assay [10]. Also, the Potency result in assay [6], in assay [7], in assay [9] and in assay [13] was “inactive” throughout. Besides, the Potency in assay [11] is 1.72 µM (active).

As to `CC(C)(C)N`, the call in [1], in assay [2], in [3], in [4], in [5] and in [8] was inactive. The outcome in [10] was inactive. In addition, the Potency entry in assay [6], in assay [7], in [9], in [13] and in [11] was “inactive” in each case.

`O=C(c1ccco1)N1CCNCC1`: the result in assay [1], in [2], in assay [3], in assay [4], in [5] and in assay [8] was inactive. Moreover, the compound was called inactive in [14] and in assay [12]. The Potency result in assay [6], in [7], in assay [13] and in assay [11] was “inactive” each time.

With `O=C1CCCN1CCO`, the result in assay [1], in [2], in [3], in assay [4], in [5] and in assay [8] was inactive. For the same compound, the call in [12] was inactive. Further, the Potency result in assay [6], in assay [7], in [9] and in assay [11] was “inactive” each time.

`Nc1ccccc1Nc1ccccc1`: the compound was called inactive in [1], in assay [2], in assay [3], in [4], in assay [5] and in [8]. In addition, the call in assay [10] was inactive. For the same compound, the Potency entry in assay [6], in [7], in assay [9] and in assay [13] was “inactive” throughout.

For the compound `CCCCCCC/C=C/C=O`, the outcome in assay [1], in assay [2], in assay [3], in assay [4], in [5] and in assay [8] was inactive. Besides, the result in assay [12] was inactive. In addition, the Potency result in [6], in [7], in [9] and in [11] was “inactive” each time.

Take `Clc1cc(Cl)c2c(c1)N=C1CCCCCN1C2`: the call in assay [1], in [2], in [3], in assay [4], in assay [5] and in assay [8] was inactive. Moreover, the call in assay [10] was inactive. In addition, the Potency entry in [6], in assay [7] and in assay [9] was “inactive” throughout.

`CCCCCCCCOCCCN`: the result in [2], in [3], in assay [4], in assay [5], in [8] and in assay [14] was inactive. Moreover, the compound was called inactive in assay [12]. The Potency entry in [6], in [7], in assay [13] and in [11] was “inactive” throughout.

For `C=CC(C)CCC=C(C)C` (stereo not drawn), the compound was classed as inactive in [1], in assay [2], in assay [3], in [4], in assay [5] and in assay [8]. The compound was classed as inactive in [12]. For the same compound, the Potency result in [6], in [9], in assay [13] and in [11] was “inactive” each time.

As to `O=c1c2ccccc2oc2ccccc12`, the compound was classed as inactive in [1], in assay [2], in [3], in assay [4], in assay [5] and in assay [8]. For the same compound, the outcome in assay [12] and in [10] was inactive. The Potency entry in [6], in assay [9] and in assay [13] was “inactive” each time. Moreover, in assay [11], the Potency is 27.3 µM (active).

Turning to `O=c1[nH][nH]c2ccccc12`, the compound was called inactive in [1], in [2], in assay [3], in [4], in assay [5] and in assay [12]. Moreover, the Potency entry in assay [6], in assay [13] and in assay [11] was “inactive” each time. Also, the results for the Potency in assay [7] and in assay [9] were 15.6 µM (active) and 49.9 µM (active), respectively.
